PubChem BioAssay (NCATS)
Records with an inconclusive call do not appear. A number with no mark means an inactive call. Active and inactive are the calls of the source. Calls come from the whole dose curve; as a rule, active = well fitted inhibition curve with a large enough effect; inconclusive = small, poorly fitted or top-dose-only effect; inactive = no such curve, though single readings can be large or run the other way.

The compounds below were run against Cytochrome P450 2D6 (Homo sapiens) (UniProt P10635) (assay: qHTS Assay for Inhibitors and Substrates of Cytochrome P450 2D6 (AID 891; note: nearly all actives have a fitted effect of over 60% in size)). Conditions: recombinant CYP2D6, luciferin-ME EGE luminescence; series mostly up to 11.4 µM; activity change, negative = inhibition: at the top concentration.
Chain of Cytochrome P450 2D6 (Homo sapiens) (P10635 whole entry, looked up): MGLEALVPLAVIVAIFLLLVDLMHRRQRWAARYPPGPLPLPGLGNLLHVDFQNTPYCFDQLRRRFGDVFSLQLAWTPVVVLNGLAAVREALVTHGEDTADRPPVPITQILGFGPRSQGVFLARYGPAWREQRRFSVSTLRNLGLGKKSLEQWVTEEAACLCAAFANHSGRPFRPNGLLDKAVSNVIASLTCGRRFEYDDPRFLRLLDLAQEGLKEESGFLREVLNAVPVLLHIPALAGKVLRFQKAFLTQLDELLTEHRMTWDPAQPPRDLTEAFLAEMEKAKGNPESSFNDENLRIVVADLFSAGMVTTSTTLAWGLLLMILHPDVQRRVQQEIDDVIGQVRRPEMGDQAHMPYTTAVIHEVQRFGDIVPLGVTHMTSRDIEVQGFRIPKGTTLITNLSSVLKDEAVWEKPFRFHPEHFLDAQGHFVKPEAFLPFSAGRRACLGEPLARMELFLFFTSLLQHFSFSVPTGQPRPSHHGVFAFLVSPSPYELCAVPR
Experimental: NIH Molecular Libraries Screening Centers Network [MLSCN]
NIH Chemical Genomics Center [NCGC]
The P450 gene superfamily is involved in the metabolism and clearance of xenobiotics. This assay used human CYP2D6 to measure the demethylation of ethylene glycol ester of luciferin 6' methyl ether (Luciferin-ME EGE; […]) to luciferin. The luciferin is then measured by luminescence after the addition of a luciferase detection reagent. Luciferin-ME EGE concentration in the assay was equal to its Km for CYP2D6. Inhibitors and some substrates limit the production of luciferin, and decrease measured luminescence.
NCGC Assay Protocol Summary:
Two uL of enzyme and substrate mix (final concentrations: 5nM CYP2D6, 30uM Luciferin-ME EGE, 100mM KPO4) were dispensed into a white, solid bottom 1536-well microtiter plate. 23nL of compound was transferred by a pin tool. The plate was incubated at room temperature for 10 min. Two uL of an NADPH regeneration solution (Promega supplied reagent) was dispensed and the reaction was allowed to continue for 60 min at room temperature. Then the reaction was stopped by reconstituted luciferin detection buffer. After another 20 min of incubation the plate was read on the ViewLux (Perkin Elmer) at 60 sec exposure and 2x2 binning. This protocol was carried out with Promega-Glo reagents and further information can be found at http://www.promega.com/tbs/tb325/tb325.pdf. Data were normalized to the to AC100 inhibition (1.43 uM quinidine).
Keywords: P450, CYP2D6, Luciferase, MLSMR, MLSCN, NIH Roadmap, qHTS, NCGC
% is set by controls: 0 for no effect and ±100 for the full control effect; potency is the fitted concentration of half-maximal effect.

SMILES | activity change, negative = inhibition | Potency
C=CCOC(=O)C(C(C)=O)C(NC(=O)OC)c1cccc(C(F)(F)F)c1 (stereo not given) | 26.6% | –
CCOC(=O)[C@]1(C(/C=C/c2ccco2)NC(=O)OC)CCCC1=O (stereo not given in full) | 9.82% | –
CC1(C)OC(C(O)(c2ccccc2)c2ccccc2)C(C(O)(c2ccccc2)c2ccccc2)O1 (stereo not given) | -9.14% | –
O=C1OC(C2=CCCCC2)=NC12CC2 | 2.16% | –
CCC/C=C/C1C(=O)C2OC2C2(OCC(CC)(CC)CO2)C1CO (stereo not given) | -17.6% | –
COC(=O)NC(CC(C)=O)c1ccco1 (stereo not given) | 6.42% | –
CCCCC#CC1C=CC(Oc2ccc(C(=O)OC)cc2)C(COC(=O)OCC)O1 (stereo not given) | -6.3% | –
COC(=O)NC(/C(C(=O)OC)=C(\C)NCc1ccccc1)c1ccco1 (stereo not given) | -11.3% | –
COc1cccc([C@@H]2Oc3ccc(OC)cc3/C(=N/O[C@@H](C)CN3CCCc4nc(C)c(C)cc43)[C@@H]2O)c1 | – | 3.98 µM (active)
COc1ccc(OC2C=CC(c3ccccc3)OC2CO)c(C(C)=O)c1 (stereo not given) | -6.72% | –
CCCCCCC(=O)Cc1cc(OC)c(OC)cc1C=C(C(=O)OCC)C(=O)OCC | 6.28% | –
COc1cccc([C@@H]2Oc3ccc(Br)cc3C(=O)[C@H]2O)c1 | – | 3.16 µM (active)
Cc1ccc(OC2C(O)COC2/C=C/C#Cc2ccc(C(C)(C)C)cc2)cc1 (stereo not given) | – | inactive
C/C=C/OC(=O)NC(c1ccccc1)[C@]1(C(C)=O)CCOC1=O (stereo not given in full) | 7.1% | –
CC(C)[C@H](NC(=O)OC(C)(C)C)[C@@H](O)CC(=O)OC(C)(C)C | – | 3.16 µM (active)
O=C1C=C[C@@H](O)[C@@H]2[C@H]3C(=O)N(c4ccc(F)cc4F)C(=O)[C@@H]3CC[C@@H]12 | -5.52% | –
OCC1OC(c2ccccc2)C=CC1Oc1ccc(C2CCCC2)cc1 (stereo not given) | 1.23% | –
C#CC(C)OC(=O)c1nnc2c3ccccc3n(COC)c2n1 (stereo not given) | 5.46% | –
COC(=O)NC(/C(C(=O)OC)=C(\C)NCc1ccccc1)c1ccc(F)cc1 (stereo not given) | – | 1 µM (active)
CCC(=O)CC(NC(=O)OC)c1ccccc1 (stereo not given) | -9.43% | –

SMILES | activity change, negative = inhibition | Potency
COC(=O)C/C=C\[C@@H](C)[C@@H](/C=N\OC[C@@H](O)COCc1ccco1)NS(=O)(=O)c1ccc(C)cc1 | 21.3% | –
C=CC[C@@H]1C=C[C@H](O/N=C(\C)CCN2CCCCc3nc(C)c(C)cc32)[C@H](CO)O1 | – | 3.98 µM (active)
CCC1OCCC=CC1C (stereo not given) | 15.4% | –
COC(=O)NC(c1ccccc1)C(C(=O)OC)C(=O)OC (stereo not given) | – | 0.0079 µM (active)
OCC1OC(c2ccc3c(c2)OCO3)C=CC1Oc1cc(Cl)cc(Cl)c1 (stereo not given) | – | 3.16 µM (active)
COC(=O)C/C=C\[C@@H](C)[C@@H](/C=N\O[C@@H](C)CN1CCCc2nc(C)c(C)cc21)NS(=O)(=O)c1ccc(C)cc1 | – | 3.16 µM (active)
CC(=O)Nc1ccc(C2C(C)CCC3C(=O)N4C(CCC(C)[C@@H]4c4ccc(NC(C)=O)cc4)C(=O)N32)cc1 (stereo not given in full) | -7.78% | –
COc1ccc(OC2C=CC(C#Cc3ccccc3)OC2CO)cc1 (stereo not given) | -6.01% | –
C=C(C)C(O)/C=C/c1ccc(OC)cc1 (stereo not given) | -20.1% | –
COc1cccc(C2C(C)CCC3C(=O)N(C)C(C(C)C)C(=O)N32)c1 (stereo not given) | -6.58% | –
CO[C@H]1COC(=O)CCC[C@H](C)[C@H](OC)COC(=O)C/C=C\[C@@H]1C | 23.2% | –
Cc1ccc(C#CC2C=CC(Oc3ccc4c(c3)OCO4)C(CO)O2)c(C)c1 (stereo not given) | 10.5% | –
COC(=O)C1=C(C)N(Cc2ccccc2)[C@]23O[C@](C(=O)OC)(C(=O)N2C1c1ccccc1)C1C(=O)N(c2ccccc2)C(=O)C13 (stereo not given in full) | – | inactive
COc1ccc(/C=C/NC(=O)Cc2ccc(OC)c(OC)c2)cc1 | – | inactive
COC(=O)NC(CC(C)=O)c1cccc(C(F)(F)F)c1 (stereo not given) | -10.4% | –
CCC(=O)CC(NC(=O)OC)c1ccc(F)cc1 (stereo not given) | -4.99% | –
CCN1C(=O)[C@H]2[C@H]3[C@H](O)[C@H](O)C/C(=N/OC[C@@H](C)[C@H](OCc4ccccc4)C(C)C)[C@@H]3CC[C@@H]2C1=O | 22.9% | –
C=CCOC(=O)/C=C/NC(=O)/C=C/C=C/CCCCCCCC(C)O (stereo not given) | – | inactive
CCCCC1CN2C(CCC(C)C2c2ccc(Br)cc2)C(=O)O1 (stereo not given) | 6.79% | –
CCOP(=O)(CC(C(C)=O)C(O)c1ccccc1)OCC (stereo not given) | 12.1% | –
